Active and inactive are the calls of the source.
Columns and labels:
[1] = tested on: Human papillomavirus type 1a protein E7 (residues 44-93); assay: HPV1a E7 fragment binders on microarrays, primary screen, biochemical, small-molecule microarray, residues 44-93, 635 nm fluorescence (AID 1108); conditions: small-molecule microarray binding, fluorescence 635 nm; higher = more signal;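 also: E7 fragment applied at 1 µg/mL in TBST for 1 h at 4 C; score combines spot fluorescence with its signal to noise ratio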
[2] = modulators of HCV replicon luciferase signal, primary screen, HCV replication inhibitor project, Huh7 cells, luciferase reporter (AID 1109); conditions: 48 h, higher = more signal;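 also: huh7 hepatoma cells harbouring a luciferase neomycin HCV replicon reporter; luciferase luminescence as measure of HCV replicon replication; test concentration not given here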
[3] = biological target: Left-right determination factor 2 (Homo sapiens) (UniProt O00292); assay: LEFTY2 binders on small-molecule microarrays, primary screen, biochemical, small-molecule microarray, 635 nm fluorescence scan (AID 1110); conditions: LEFTY2 binding, higher = more signal
[4] = biological target: Calmodulin-1 (Homo sapiens) (UniProt P0DP23); assay: CALM1 binders on microarrays, EGTA buffer, profiling panel, biochemical, small-molecule microarray, Cy5-labelled CALM1 (AID 1111); conditions: Cy5-CALM1 binding fluorescence, higher = more signal;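 also: labelled calmodulin applied in Tris saline Tween buffer holding calcium plus EGTA and DTT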
[5] = biological target: Calmodulin-1 (Homo sapiens) (UniProt P0DP23); assay: calcium-bound CALM1 binders on microarrays, profiling panel, artefact control for SMM control-protein annotation, biochemical, small-molecule microarray, Cy5-labelled CALM1, plus calcium (AID 1112); conditions: Cy5-CALM1 binding fluorescence, higher = more signal;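 also: score merges spot fluorescence with signal to noise from triplicate slides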
[6] = small-molecule microarray binders of probe aWnt5a, primary screen, biochemical, biotinylated probe, 635/667 nm fluorescence (AID 1113); conditions: higher = more signal;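 also: score merges 667 nm fluorescence intensity with signal-to-noise per printed feature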
[7] = small-molecule microarray binders of probe aShh, primary screen, biochemical, biotinylated probe, 635/667 nm fluorescence (AID 1114); conditions: higher = more signal;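 also: probe is biotin-labelled aShh protein from a stem cell growth factor screen; measures binding of labelled protein to compounds printed on the slide; score merges feature fluorescence at 667 nm with signal-to-noise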
[8] = small-molecule microarray binders of probe aNog, primary screen, biochemical, biotinylated probe, 635/667 nm fluorescence (AID 1115); conditions: higher = more signal;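 also: probe is biotinylated aNog protein used at 0.15 µg/mL for 1 h at 4 C; z-score combines 667 nm fluorescence of each spot with its signal to noise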
[9] = biological target: Torsin-1A-interacting protein 1 (Homo sapiens) (UniProt Q5JTV8); assay: LAP1 binders from COS7 cell lysate, primary screen, small-molecule microarray, 635/667 nm fluorescence (AID 1116); conditions: COS7-hLAP1 lysate binding, 635 nm fluorescence, higher = more signal
[10] = biological target: Alpha-bungarotoxin (Bungarus multicinctus) (UniProt P60615); assay: alpha-bungarotoxin binders on microarray, profiling panel, artefact control for SMM control protein annotation, biochemical, small-molecule microarray, Alexa647 label, 635/667 nm fluorescence (AID 1117); conditions: alpha-BTX-A647 binding fluorescence, higher = more signal
[11] = biological target: Albumin (Bos taurus) (UniProt P02769); assay: bovine serum albumin binders on microarray, profiling panel, artefact control for SMM control protein annotation, biochemical, small-molecule microarray, Alexa647 label, 635/667 nm fluorescence (AID 1118); conditions: BSA-A647 binding, fluorescence 635 nm, higher = more signal;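 also: score merges 667 nm emission intensity and signal-to-noise per printed compound spot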
[12] = small-molecule microarray binders of probe aXIP, primary screen, biochemical, NeuroSMM set, 635/667 nm fluorescence (AID 1119); conditions: higher = more signal, called active from +8 up or from −8 down;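 also: probe is the protein aXip251-270 applied at 1 µg/mL to compound-printed slides; binding of probe to printed compounds measured as 667 nm fluorescence plus signal to noise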
[13] = small-molecule binders of probe aNOTCH3, primary screen, biochemical, small-molecule microarray, 635/667 nm fluorescence (AID 1120); conditions: higher = more signal;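 also: probe is a biotin-tagged antibody raised against NOTCH3 rather than NOTCH3 protein; score merges spot fluorescence near 667 nm with spot signal to noise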
[14] = small-molecule binders of probe aNOTCH2, primary screen, biochemical, small-molecule microarray, 635/667 nm fluorescence (AID 1121); conditions: higher = more signal;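 also: score merges feature fluorescence read at 667 nm with its signal to noise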
[15] = biological target: Carbonic anhydrase 2 (Homo sapiens) (UniProt P00918); assay: CAII small-molecule binders, profiling panel, biochemical, small-molecule microarray, Alexa647-labelled CAII (AID 1122); conditions: CAII-A647 binding fluorescence, higher = more signal
[16] = COS7 lysate on small-molecule microarray, probe aHis, 635 nm (AID 1123); conditions: COS7 cell lysate, fluorescence, higher = more signal;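 also: z-score combines 667nm fluorescence intensity with signal-to-noise per printed compound spot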
[17] = compound binding in COS7 lysate, probe aLAP1, primary screen, cell lysate, small-molecule microarray (AID 1124); conditions: probe aLAP1, fluorescence, higher = more signal;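 also: lysate comes from COS7 cells expressing LAP1 and is applied at 0.3 µg/mL; score merges spot fluorescence near 667 nm with signal-to-noise over triplicate slides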
[18] = tested on: Sam68 (KHDRBS1); assay: Sam68 small-molecule binders, primary screen, biochemical, small-molecule microarray, 635 nm fluorescence (AID 1125); conditions: small-molecule microarray binding, higher = more signal;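 also: score merges 667 nm channel intensity with signal to noise over triplicate slides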
[19] = tested on: Chordin-like protein 2 (CHRDL2); assay: CHRDL2 small-molecule binders, primary screen, biochemical, small-molecule microarray, 635 nm fluorescence (AID 1126); conditions: small-molecule microarray binding, fluorescence 635 nm; higher = more signal;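 also: printed compound slides probed with Chrdl2 protein at 4 µg/mL for 1 h at 4 C; score merges 667 nm emission intensity with signal to noise over three replicate slides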
[20] = biological target: Concanavalin-A (Canavalia ensiformis) (UniProt P02866); assay: ConA small-molecule binders, primary screen, artefact control for SMM control protein annotation, biochemical, small-molecule microarray, Alexa647 label, 635 nm (AID 1127); conditions: ConA-A647 binding fluorescence, higher = more signal;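 also: z combines 667 nm emission intensity with signal-to-noise across three replicate slides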
Concanavalin-A (Canavalia ensiformis), sequence (P02866 whole entry, looked up): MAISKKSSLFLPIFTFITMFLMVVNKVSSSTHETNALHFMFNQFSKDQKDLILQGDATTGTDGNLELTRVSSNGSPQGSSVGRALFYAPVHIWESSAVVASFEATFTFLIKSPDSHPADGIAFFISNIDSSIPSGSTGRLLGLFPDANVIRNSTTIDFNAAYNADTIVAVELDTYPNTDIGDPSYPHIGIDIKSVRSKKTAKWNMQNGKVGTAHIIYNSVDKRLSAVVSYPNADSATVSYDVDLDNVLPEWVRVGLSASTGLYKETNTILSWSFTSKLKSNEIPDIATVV

Left-right determination factor 2 (Homo sapiens), sequence (O00292 whole entry, looked up): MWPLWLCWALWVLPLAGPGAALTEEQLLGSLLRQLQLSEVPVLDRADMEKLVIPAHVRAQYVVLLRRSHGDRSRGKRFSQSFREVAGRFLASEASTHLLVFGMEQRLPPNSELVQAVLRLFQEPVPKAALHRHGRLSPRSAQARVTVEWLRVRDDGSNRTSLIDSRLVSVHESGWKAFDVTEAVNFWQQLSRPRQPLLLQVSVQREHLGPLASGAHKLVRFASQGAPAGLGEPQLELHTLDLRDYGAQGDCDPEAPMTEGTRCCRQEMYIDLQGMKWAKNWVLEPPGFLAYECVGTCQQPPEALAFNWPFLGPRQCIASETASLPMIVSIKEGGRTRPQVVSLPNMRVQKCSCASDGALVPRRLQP
Alpha-bungarotoxin (Bungarus multicinctus), sequence (P60615 whole entry, looked up): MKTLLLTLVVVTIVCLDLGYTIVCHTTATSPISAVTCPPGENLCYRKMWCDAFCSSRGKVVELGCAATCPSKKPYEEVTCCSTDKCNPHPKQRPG
Albumin (Bos taurus), sequence (P02769 whole entry, looked up): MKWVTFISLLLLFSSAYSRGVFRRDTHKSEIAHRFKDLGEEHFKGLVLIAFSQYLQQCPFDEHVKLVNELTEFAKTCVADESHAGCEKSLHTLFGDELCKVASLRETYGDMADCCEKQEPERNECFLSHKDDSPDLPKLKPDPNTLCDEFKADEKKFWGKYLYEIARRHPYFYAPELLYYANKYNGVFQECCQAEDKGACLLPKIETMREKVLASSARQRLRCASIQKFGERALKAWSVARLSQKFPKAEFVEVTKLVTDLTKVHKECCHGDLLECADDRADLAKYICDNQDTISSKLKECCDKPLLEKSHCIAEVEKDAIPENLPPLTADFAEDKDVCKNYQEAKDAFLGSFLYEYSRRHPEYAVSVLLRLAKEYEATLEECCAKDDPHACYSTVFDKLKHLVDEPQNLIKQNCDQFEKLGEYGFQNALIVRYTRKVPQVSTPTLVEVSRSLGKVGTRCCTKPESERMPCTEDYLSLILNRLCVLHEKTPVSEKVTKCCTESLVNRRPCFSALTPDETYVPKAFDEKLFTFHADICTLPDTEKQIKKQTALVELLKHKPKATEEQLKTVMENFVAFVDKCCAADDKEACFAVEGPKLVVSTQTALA
Torsin-1A-interacting protein 1 (Homo sapiens), sequence (Q5JTV8 whole entry, looked up): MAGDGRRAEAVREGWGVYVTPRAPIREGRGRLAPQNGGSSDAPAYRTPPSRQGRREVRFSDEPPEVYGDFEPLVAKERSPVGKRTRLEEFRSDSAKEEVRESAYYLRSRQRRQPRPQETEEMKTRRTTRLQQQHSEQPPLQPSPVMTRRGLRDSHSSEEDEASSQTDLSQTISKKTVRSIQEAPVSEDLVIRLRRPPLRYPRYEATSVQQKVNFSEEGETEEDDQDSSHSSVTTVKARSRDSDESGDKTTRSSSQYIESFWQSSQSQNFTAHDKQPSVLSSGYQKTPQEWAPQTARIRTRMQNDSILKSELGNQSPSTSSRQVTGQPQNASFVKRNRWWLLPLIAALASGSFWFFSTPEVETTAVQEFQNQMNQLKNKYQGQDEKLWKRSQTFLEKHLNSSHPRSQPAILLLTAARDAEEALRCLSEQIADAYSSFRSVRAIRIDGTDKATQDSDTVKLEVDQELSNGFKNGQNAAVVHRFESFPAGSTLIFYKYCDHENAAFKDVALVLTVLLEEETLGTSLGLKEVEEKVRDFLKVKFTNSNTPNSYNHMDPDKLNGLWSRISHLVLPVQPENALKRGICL

Row | Compound | composite z-score [1] | z-score [2] | composite z-score [3] | composite z-score [4] | composite z-score [5] | composite z-score [6] | composite z-score [7] | composite z-score [8] | composite z-score [9] | composite z-score [10] | composite z-score [11] | composite Z-score [12] | composite z-score [13] | composite z-score [14] | composite z-score [15] | composite z-score [16] | composite z-score [17] | composite z-score [18] | composite z-score [19] | composite z-score [20]
1 | COc1cc2c(cc1OC)CN(C(=O)[C@@H]1[C@H]3C(=O)O[C@H](c4ccccc4)[C@H](c4ccccc4)N3[C@H](c3ccc(O)cc3)[C@@]13C(=O)Nc1ccc(C#CCCO)cc13)CC2 | 1.12 | -1.09 | 0.686 | 0.758 | -0.224 | -0.0538 | -0.11 | -0.102 | 0.678 | 0.319 | 0.571 | 0.37 (inactive) | -0.0699 | -0.113 | 0.606 | 1.08 | 0.78 | 1.13 | 0.481 | 0.754
2 | C=C(CCCC)/C(=C/C[C@H](OC(C)=O)c1ccc(OCCO)cc1)c1cc(C(=O)OC)ccc1OC | 1.37 | -1.69 | -0.399 | 0.142 | -0.212 | 0.027 | -0.221 | -0.132 | 0.405 | 0.558 | 0.891 | 0.414 (inactive) | 0.0297 | -0.0743 | 0.663 | 1.49 | 0.561 | 1.17 | -0.15 | 0.366
3 | C=CC1c2cc(O)c(OC)cc2CCN1Cc1ccc([N+](=O)[O-])o1 (stereo not given) | 0.0967 | 0.366 | -0.54 | 1.15 | 1.18 | 0.0306 | 0.13 | 0.57 | 1.82 | 0.899 | 0.576 | 0.402 (inactive) | 0.136 | -0.0708 | 0.847 | 2.05 | 1.1 | 0.358 | -0.807 | 0.103
4 | CC(C)(C)OC(=O)CC[C@]12N=C(c3ccc(OCCCO)cc3)O[C@H]1c1ccccc1N(Cc1ccccc1)C2=O | 0.552 | -2.09 | 0.27 | 0.42 | 0.348 | -0.0765 | -0.0969 | 0.963 | 1.36 | 1.28 | 0.0468 | 2.86 (inactive) | 0.0525 | -0.0456 | 0.557 | 2.39 | 0.504 | 1.3 | 0.581 | 0.995
5 | CN(C)CCCNC(=O)[C@@H]1c2ccccc2C(=O)N(C2CCCCC2)[C@H]1c1ccc(CO)cc1 | 1.44 | -2.43 | 1.17 | 1.41 | -0.179 | -0.0459 | 0.191 | -0.312 | 0.87 | 0.233 | -0.706 | 0.245 (inactive) | 0.303 | -0.0891 | 0.672 | 1.38 | 0.337 | 1.29 | 1.06 | 1.08
6 | COC(=O)C(CC#Cc1ccc2c(c1)[C@]1(C(=O)N2)[C@H](C(=O)Nc2nc3ccccc3s2)[C@H]2C(=O)O[C@H](c3ccccc3)[C@H](c3ccccc3)N2[C@@H]1c1ccc(OCCO)cc1)C(=O)OC | 1.39 | -1.85 | 0.768 | 1.52 | 0.326 | 0.189 | 0.427 | 1 | 2.02 | 1.62 | 0.942 | 0.0898 (inactive) | 0.178 | -0.0209 | 0.553 | 2.29 | 1.04 | 1.3 | 0.517 | 1.12
7 | O=C1C2C=CC(C(O)c3cccc(O)c3)N(Nc3ccccc3)C2C(=O)N1c1ccccc1 (stereo not given) | 0.752 | -0.424 | -0.0995 | 0.46 | 0.16 | 0.0077 | 0.398 | 0.496 | 0.539 | 0.546 | 0.818 | 0.365 (inactive) | 0.185 | -0.155 | 0.792 | 0.653 | 0.069 | 0.16 | -0.201 | 0.338
8 | C=C[C@H](C)[C@H](OC(=O)Nc1ccc(OC)cc1)c1ccc(OCCO)cc1 | -0.562 | 0.0055 | -2.08 | -1.39 | -0.0296 | -0.222 | -0.0553 | -0.142 | -0.18 | -1.79 | -0.381 | 0.838 (inactive) | -0.279 | -0.209 | 0.464 | 0.718 | 0.434 | -0.321 | -1.18 | -1.35
9 | [N-]=[N+]=Nc1ccccc1C[C@]1(C(=O)O)N=C(c2ccc(OCCCO)cc2)O[C@H]1c1ccccc1N=[N+]=[N-] | 0.99 | -1.02 | 0.282 | 2.1 | 0.923 | 0.0859 | -0.0263 | 2 | 1.5 | 1.22 | 0.893 | 0.644 (inactive) | 0.293 | 0.166 | 0.57 | 2.84 | 0.871 | 1.32 | 0.135 | 1.13
10 | CC(C)CNC(=O)[C@@H]1c2ccccc2C(=O)N(C2CCCCC2)[C@H]1c1ccc(CO)cc1 | 0.0857 | -0.48 | -0.276 | 0.54 | 1.09 | -0.124 | -0.153 | 0.313 | 0.875 | -0.624 | -0.183 | 1.32 (inactive) | -0.159 | -0.118 | 0.694 | 2.44 | -0.264 | 0.369 | -0.718 | -0.0374
11 | COc1cc(NN2C(C(O)C3CCCCC3)C=CC3C(=O)N(C)C(=O)C32)cc(OC)c1OC (stereo not given) | 1.44 | -0.611 | 0.0347 | 2.01 | 0.964 | 0.265 | 0.417 | 1.32 | 1.32 | 1.72 | 1.04 | 1.37 (inactive) | 0.678 | 0.22 | 0.424 | 2.78 | 0.339 | 1.32 | -0.531 | 1.15

Reference: PubChem BioAssay
